Consider 25 molecules from PubChem BioAssay AID1508625 (Wald Lab, School of Medicine, Case Western Reserve …, 2021).

The assay in a line: small molecules boosting NK-mediated OVCAR3 lysis – imaging, primary NK cells, calcein-AM imaging, primary screen (AID 1508625).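 Further: compound given to NK cells 16 h before adding targets at 1.5 to 1 ratio.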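 On z-score: more negative robust z means stronger NK killing of tumor cells.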 Conditions: OVCAR3 lysis by primary NK cells, at 5 µM; z-score: measured here: robust Z-score, single-point normalisation.

Structures are written as SMILES.

On to `CCOc1ccc(-n2c(SCC(=O)c3ccccc3)nc3c([nH]c4ccccc43)c2=O)cc1`, for which the corrected activity, negative = more killing was -9% and the z-score was -2.24.

On to `CCC(=O)NC(Nc1ccccc1Cl)(C(F)(F)F)C(F)(F)F`, for which the corrected activity, negative = more killing is -0.701% and the z-score is -0.276.

On to `C#CCN1C(=O)C(O)(CC(=O)c2cccc3ccccc23)c2ccccc21` (stereo not given), for which the corrected activity, negative = more killing was -5.41% and the z-score was -2.06.

`COCc1cc(C)[nH]c(=O)c1C(=O)NC12CC3CC(CC(C3)C1)C2`: the corrected activity, negative = more killing was -5.27% and the z-score is -1.57.

For `COc1cccc(NS(=O)(=O)c2ccc3c(c2)[C@H]2C=CC[C@H]2[C@@H](c2ccccc2Cl)N3)c1`, the corrected activity, negative = more killing is -8.83% and the z-score is -2.64.

Regarding `Cc1cc2c(cc1C)NC(c1coc3ccc(Cl)cc3c1=O)C1=C(CC(C)(C)CC1=O)N2` (stereo not given), the corrected activity, negative = more killing was -2.17% and the z-score was -0.968.

`CC(=O)SCCC(=O)N1C(C)CCCC1C(=O)O` (stereo not given): the corrected activity, negative = more killing is -3.02% and the z-score was -1.19.

Take `CC1CCC(NC2CCCc3c2[nH]c2ccc([N+](=O)[O-])cc32)C1` (stereo not given): the corrected activity, negative = more killing is 3.64% and the z-score was 1.59.

As to `COc1ccc(C(=O)N2CCN(CC=Cc3ccccc3)CC2)cc1`, the corrected activity, negative = more killing was -1.03% and the z-score was -0.422.

In the case of `COC(=O)c1ccc(Sc2ccc(C)cc2)c([N+](=O)[O-])c1`, the corrected activity, negative = more killing was -2.5% and the z-score was -0.675.

As to `O=c1[nH]c2ccc(N=Cc3ccc(-c4ccc([N+](=O)[O-])cc4)o3)cc2[nH]1`, the corrected activity, negative = more killing is -0.571% and the z-score is -0.17.

Take `O=C(Oc1cccc(NC(=O)c2ccccc2Cl)c1)c1ccc(Cl)c(S(=O)(=O)N2CCCCC2)c1`: the corrected activity, negative = more killing was -3.19% and the z-score is -1.2.

`CCOc1ccccc1C=Nc1ccc(Cl)cc1Cl`: the corrected activity, negative = more killing was -4.37% and the z-score was -1.86.

On to `Cc1cccn2c(=O)c3cc(C(=O)N(CC(C)C)CC(C)C)sc3nc12`, for which the corrected activity, negative = more killing was -8.5% and the z-score was -2.41.

As to `COc1ccccc1CNCc1ccccn1`, the corrected activity, negative = more killing is -2.41% and the z-score is -0.766.

As for `CC(C)c1ccc(OCC(=O)Nc2ccc3c(c2)OCCO3)cc1`, the corrected activity, negative = more killing was -2.45% and the z-score is -0.869.

As to `Cc1ccccc1CSC1=NCCN1C(=O)c1ccc(OC(C)C)cc1`, the corrected activity, negative = more killing was -4.64% and the z-score was -1.14.

Turning to `CC1=C(C(=O)Nc2cccc(Cl)c2)C(c2cccc(Cl)c2)NC(=O)N1` (stereo not given), the corrected activity, negative = more killing is -1.94% and the z-score is -0.84.

For the molecule `CCc1ccc(NC(=O)c2ccccc2NC(=O)c2cccc(OC)c2)cc1`, the corrected activity, negative = more killing is 1.91% and the z-score was 1.06.

Consider `CN(C)S(=O)(=O)c1ccc(C(O)=C2C(=O)C(=O)N(Cc3cccnc3)C2c2ccc(Cl)cc2)cc1` (stereo not given), for which the corrected activity, negative = more killing was -2.24% and the z-score is -0.973.

Regarding `O=C(COc1ccc(Br)cc1)NCc1ccco1`, the corrected activity, negative = more killing was -0.415% and the z-score was -0.147.

Take `COc1cccc(Nc2ncnc3sc(C)c(S(=O)(=O)N4CCC(C)CC4)c23)c1`: the corrected activity, negative = more killing was -2.61% and the z-score is -0.65.

With `CCOc1cc(C(=S)N2CCCCC2)ccc1OC(=O)c1ccc([N+](=O)[O-])cc1`, the corrected activity, negative = more killing is 0.525% and the z-score was 0.163.

In the case of `Cc1ccc(Cn2c3[n+](c4ccccc42)CC(O)CS3)cc1` (stereo not given), the corrected activity, negative = more killing is -3% and the z-score is -1.55.

As to `Cc1ccc(N2C(=O)C(N3C(=O)c4cccc([N+](=O)[O-])c4C3=O)C2c2ccc(F)cc2)cc1F` (stereo not given), the corrected activity, negative = more killing was -2.91% and the z-score was -0.904.
